The target in assay [1] is Acetylcholinesterase (Homo sapiens) (UniProt P22303). In words: Acetylcholinesterase (AChE) small molecule antagonists: enzyme-based qHTS assay (AID 1347397; calls by dose curve; also: nearly all actives have a fitted effect of over 55% in size). Particulars: Potency: AChE enzyme activity inhibition. An outline of the steps:
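Recombinant human AChE, dispensed at 50 mU/mL, was preincubated with Tox21 10K compounds or DMSO vehicle for 30 min at room temperature. DTNB plus acetylthiocholine was then added, and thiocholine was measured colorimetrically after a further 10 min.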
For orientation: In qHTS, concentration-response curves come from the screen itself.

Assay [2] has the same target. The experiment in a line: Acetylcholinesterase (AChE) small molecule antagonists: fluorescence cell-based qHTS assay (AID 1347398; calls by dose curve; also: nearly all actives have a fitted effect of over 50% in size). Particulars: Potency: AChE activity. An outline of the steps: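 Human SH-SY5Y cells were plated overnight at 37 C, exposed to compound for 30 min at 37 C, 5% CO2, then given acetylthiocholine plus Thiolite Green for 40 min at room temperature; thiocholine fluorescence (Ex/Em 490/520 nm) reports endogenous AChE activity.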

For assay [3], the target named is Cytochrome P450 2C19 (Homo sapiens) (UniProt P33261). In words: Cytochrome P450 Family 2 Subfamily C Member 19 (CYP2C19) small molecule antagonists: luciferase reporter qHTS assay (AID 1671197). Also: nearly all actives have a fitted effect of over 65% in size. As to activity change, negative = inhibition: series mostly up to about 120 µM. The method, boiled down:
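P450-Glo CYP2C19 screening system; proluciferin substrate; DMSO compound stocks; 10 min RT preincubation; NADPH regeneration, 1 h at 37C; luciferin detection reagent, 20 min RT; luminescence as RLU.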
(Reporter assays use an easily measured gene product as a stand-in for the process of interest.)

Assay [4] concerns the target Cytochrome P450 2C9 (Homo sapiens) (UniProt P11712). In words: Cytochrome P450 Family 2 Subfamily C Member 9 (CYP2C9) small molecule antagonists: luciferase reporter qHTS assay (AID 1671198). Also: nearly all actives have a fitted effect of over 50% in size. As to activity change, negative = inhibition: series mostly up to about 120 µM. The method, boiled down: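 CYP2C9 activity was measured with a P450-Glo proluciferin substrate. Enzyme–substrate mix was held with compound for 10 min at room temperature, then NADPH regeneration solution was added for 1 h at 37C. Luciferin product was read as luminescence.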

In assay [5] the target is Cytochrome P450 1A2 (Homo sapiens) (UniProt P05177). In words: Cytochrome P450 Family 1 Subfamily A Member 2 (CYP1A2) small molecule antagonists: luciferase reporter qHTS assay (AID 1671199). Also: nearly all actives have a fitted effect of over 50% in size. As to activity change, negative = inhibition: series mostly up to about 120 µM. An outline of the steps: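 P450-Glo CYP1A2, 1536-well qHTS: enzyme/proluciferin substrate + cpd (DMSO), 10 min RT; NADPH regen, 1 h RT; detection reagent, 20 min; luminescence, RLU.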
Sequence of Cytochrome P450 1A2 (Homo sapiens) (P05177 whole entry, looked up): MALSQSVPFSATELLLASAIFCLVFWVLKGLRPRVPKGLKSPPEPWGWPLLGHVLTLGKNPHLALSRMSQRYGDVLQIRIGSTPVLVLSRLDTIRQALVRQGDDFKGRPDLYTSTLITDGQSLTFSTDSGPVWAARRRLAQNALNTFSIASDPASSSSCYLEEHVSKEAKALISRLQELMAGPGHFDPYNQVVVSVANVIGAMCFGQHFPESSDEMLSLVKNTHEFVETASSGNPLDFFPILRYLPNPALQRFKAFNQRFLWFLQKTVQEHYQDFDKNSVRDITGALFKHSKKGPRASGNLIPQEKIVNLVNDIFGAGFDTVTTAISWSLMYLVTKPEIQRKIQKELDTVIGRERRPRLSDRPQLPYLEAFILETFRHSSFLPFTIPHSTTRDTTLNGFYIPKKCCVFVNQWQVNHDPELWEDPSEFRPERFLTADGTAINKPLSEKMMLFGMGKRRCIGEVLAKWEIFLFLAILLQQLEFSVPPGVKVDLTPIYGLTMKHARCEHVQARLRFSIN

The target of assay [6] is Voltage-gated inwardly rectifying potassium channel KCNH2 (Homo sapiens) (UniProt Q12809). The experiment in a line: Human Ether-a-go-go-Related Gene (hERG) channel small molecule antagonists: fluorescence cell-based qHTS assay (AID 1671200). Also: nearly all actives have a fitted effect of over 50% in size.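 As to activity change, negative = inhibition: hERG-expressing U2OS cells given a thallium stimulus after FluxOR II dye loading; series mostly up to about 77 µM.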 An outline of the steps: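 Fluorescence at 540 nm emission (480 nm excitation) was recorded kinetically for 2 min at 1-second intervals once the thallium-containing stimulus reached cells previously loaded with FluxOR II dye.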
Sequence of Voltage-gated inwardly rectifying potassium channel KCNH2 (Homo sapiens) (Q12809 whole entry, looked up): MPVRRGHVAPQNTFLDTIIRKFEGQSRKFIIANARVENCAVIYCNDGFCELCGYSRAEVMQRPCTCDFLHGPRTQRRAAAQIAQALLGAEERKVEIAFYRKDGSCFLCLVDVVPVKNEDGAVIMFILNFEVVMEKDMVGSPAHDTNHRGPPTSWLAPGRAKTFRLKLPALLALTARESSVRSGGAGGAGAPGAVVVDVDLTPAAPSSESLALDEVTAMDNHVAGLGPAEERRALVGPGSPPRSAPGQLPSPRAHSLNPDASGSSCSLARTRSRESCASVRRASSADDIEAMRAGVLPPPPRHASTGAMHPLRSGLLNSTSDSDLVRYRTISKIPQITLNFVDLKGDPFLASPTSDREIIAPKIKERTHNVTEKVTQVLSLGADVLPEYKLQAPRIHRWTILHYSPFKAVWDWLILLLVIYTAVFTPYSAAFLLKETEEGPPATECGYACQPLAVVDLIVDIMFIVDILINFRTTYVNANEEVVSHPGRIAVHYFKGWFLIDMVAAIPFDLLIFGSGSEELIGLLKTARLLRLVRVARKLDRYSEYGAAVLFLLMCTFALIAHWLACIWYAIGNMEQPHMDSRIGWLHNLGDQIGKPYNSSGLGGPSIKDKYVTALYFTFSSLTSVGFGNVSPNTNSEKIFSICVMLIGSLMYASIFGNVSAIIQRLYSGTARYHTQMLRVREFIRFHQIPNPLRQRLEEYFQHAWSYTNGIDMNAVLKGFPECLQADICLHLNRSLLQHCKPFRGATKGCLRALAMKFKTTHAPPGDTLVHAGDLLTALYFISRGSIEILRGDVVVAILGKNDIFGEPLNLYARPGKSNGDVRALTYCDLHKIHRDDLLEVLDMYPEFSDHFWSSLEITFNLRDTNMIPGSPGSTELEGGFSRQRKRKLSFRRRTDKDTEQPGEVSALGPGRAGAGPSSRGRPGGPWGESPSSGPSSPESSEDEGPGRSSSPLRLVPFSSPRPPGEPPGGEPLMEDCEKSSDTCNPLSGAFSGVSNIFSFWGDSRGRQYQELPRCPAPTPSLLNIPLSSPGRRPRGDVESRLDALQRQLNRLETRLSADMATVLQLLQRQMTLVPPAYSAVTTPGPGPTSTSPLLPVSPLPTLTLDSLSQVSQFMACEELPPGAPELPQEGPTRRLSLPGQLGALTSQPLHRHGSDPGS
In general terms: The hERG channel carries a current that helps repolarise heart muscle cells.

Assay [7] deals with Cytochrome P450 3A4 (Homo sapiens) (UniProt P08684). The experiment in a line: Cytochrome P450 Family 3 Subfamily A Member 4 (CYP3A4) small molecule antagonists: luciferase reporter qHTS assay (AID 1671201). Also: nearly all actives have a fitted effect of over 50% in size. As to activity change, negative = inhibition: series mostly up to about 120 µM. An outline of the steps: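 qHTS, 1536-well. CYP3A4 + proluciferin substrate, cpd 10 min RT → NADPH regen 1 h RT → detection reagent 20 min → luminescence (RLU). Ketoconazole positive control.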
Sequence of Cytochrome P450 3A4 (Homo sapiens) (P08684 whole entry, looked up): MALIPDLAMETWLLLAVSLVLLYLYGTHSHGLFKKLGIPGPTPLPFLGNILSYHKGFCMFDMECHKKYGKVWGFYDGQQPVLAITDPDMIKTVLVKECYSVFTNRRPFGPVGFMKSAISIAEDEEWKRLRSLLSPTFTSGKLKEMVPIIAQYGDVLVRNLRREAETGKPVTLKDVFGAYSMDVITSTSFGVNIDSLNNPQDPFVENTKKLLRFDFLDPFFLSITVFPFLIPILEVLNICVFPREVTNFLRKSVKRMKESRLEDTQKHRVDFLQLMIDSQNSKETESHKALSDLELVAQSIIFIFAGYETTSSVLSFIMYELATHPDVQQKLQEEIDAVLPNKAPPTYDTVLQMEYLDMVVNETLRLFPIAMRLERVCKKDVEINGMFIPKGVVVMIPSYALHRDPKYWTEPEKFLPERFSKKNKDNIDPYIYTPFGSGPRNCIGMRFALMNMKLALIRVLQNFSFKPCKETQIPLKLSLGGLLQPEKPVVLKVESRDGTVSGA

For assay [8], the target named is Cytochrome P450 2D6 (Homo sapiens) (UniProt P10635). The experiment in a line: Cytochrome P450 Family 2 Subfamily D Member 6 (CYP2D6) small molecule antagonists: luciferase reporter qHTS assay (AID 1671196). Also: nearly all actives have a fitted effect of over 50% in size. As to activity change, negative = inhibition: series mostly up to about 120 µM. An outline of the steps:
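Read-out is luminescence from luciferin formed by CYP2D6 turnover of a proluciferin substrate, recorded as relative luminescence units. Reactions ran 1 h at room temperature after NADPH regeneration solution was added.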

In assay [9] the target is Acetylcholinesterase (Homo sapiens) (UniProt P22303). In words: Acetylcholinesterase (AChE) small molecule antagonists: enzyme-based qHTS assay with human liver microsomes (AID 1347399; calls by dose curve; also: nearly all actives have a fitted effect of over 60% in size). Particulars: Potency: qHTS inhibition. An outline of the steps: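 Recombinant human AChE (50 mU/mL in the enzyme mix) and human liver microsomes (0.25 mg/mL final) were preincubated with compound and NADPH (0.25 mg/mL final) for 30 min at 37 C. Acetylthiocholine/DTNB was then added; thiocholine was read colorimetrically after 10 min at room temperature.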
Sequence of Acetylcholinesterase (Homo sapiens) (P22303 whole entry, looked up): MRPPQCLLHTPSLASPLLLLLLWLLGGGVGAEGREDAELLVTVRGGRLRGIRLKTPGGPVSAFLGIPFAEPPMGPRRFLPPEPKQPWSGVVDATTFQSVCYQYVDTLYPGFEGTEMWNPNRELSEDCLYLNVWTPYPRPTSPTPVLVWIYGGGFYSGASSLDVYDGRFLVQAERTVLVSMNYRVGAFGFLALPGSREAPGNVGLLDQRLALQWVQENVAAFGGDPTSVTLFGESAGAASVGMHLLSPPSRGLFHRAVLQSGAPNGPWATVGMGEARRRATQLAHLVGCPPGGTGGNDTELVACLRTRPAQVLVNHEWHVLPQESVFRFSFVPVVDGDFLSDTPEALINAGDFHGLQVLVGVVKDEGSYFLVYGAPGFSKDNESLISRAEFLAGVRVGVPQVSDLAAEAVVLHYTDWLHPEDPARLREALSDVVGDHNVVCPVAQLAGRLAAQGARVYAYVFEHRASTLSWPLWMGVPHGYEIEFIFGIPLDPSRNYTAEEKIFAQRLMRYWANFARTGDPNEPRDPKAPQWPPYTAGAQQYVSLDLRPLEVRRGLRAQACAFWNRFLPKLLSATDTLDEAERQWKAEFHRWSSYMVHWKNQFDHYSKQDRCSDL

Several values for one entry are separate records, joined by “and”; a condition that tells them apart may be missing. Identical values can stand only once. A number with no mark means an inactive call. Results filed as inconclusive are left out. Activity calls are given as the source filed them. Unless noted, calls follow the shape of the dose curve; as a rule, active = well fitted curve in the direction sought with a large enough effect in the repeat runs; inconclusive = weak or mixed curves; inactive = no such curve, though single readings can be large; an effect the other way counts as inactive or inconclusive.
% is scaled to controls: 0 for no effect and ±100 for the full control effect; potency is read from the fitted curve at half-maximal effect.

Sequence of Cytochrome P450 2C19 (Homo sapiens) (P33261 whole entry, looked up): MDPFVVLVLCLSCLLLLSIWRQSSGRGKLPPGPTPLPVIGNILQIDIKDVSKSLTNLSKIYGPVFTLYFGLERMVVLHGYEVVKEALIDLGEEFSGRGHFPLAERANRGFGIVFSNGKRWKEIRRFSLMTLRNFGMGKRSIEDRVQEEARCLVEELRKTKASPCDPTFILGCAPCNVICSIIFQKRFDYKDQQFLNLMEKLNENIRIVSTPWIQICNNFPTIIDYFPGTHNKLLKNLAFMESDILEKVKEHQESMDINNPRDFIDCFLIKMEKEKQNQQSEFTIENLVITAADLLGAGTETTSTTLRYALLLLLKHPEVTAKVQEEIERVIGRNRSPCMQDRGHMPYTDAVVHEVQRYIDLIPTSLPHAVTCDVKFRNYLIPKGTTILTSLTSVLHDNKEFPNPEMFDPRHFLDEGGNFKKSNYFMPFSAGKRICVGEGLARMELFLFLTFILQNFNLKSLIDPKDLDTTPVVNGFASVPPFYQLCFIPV
Sequence of Cytochrome P450 2C9 (Homo sapiens) (P11712 whole entry, looked up): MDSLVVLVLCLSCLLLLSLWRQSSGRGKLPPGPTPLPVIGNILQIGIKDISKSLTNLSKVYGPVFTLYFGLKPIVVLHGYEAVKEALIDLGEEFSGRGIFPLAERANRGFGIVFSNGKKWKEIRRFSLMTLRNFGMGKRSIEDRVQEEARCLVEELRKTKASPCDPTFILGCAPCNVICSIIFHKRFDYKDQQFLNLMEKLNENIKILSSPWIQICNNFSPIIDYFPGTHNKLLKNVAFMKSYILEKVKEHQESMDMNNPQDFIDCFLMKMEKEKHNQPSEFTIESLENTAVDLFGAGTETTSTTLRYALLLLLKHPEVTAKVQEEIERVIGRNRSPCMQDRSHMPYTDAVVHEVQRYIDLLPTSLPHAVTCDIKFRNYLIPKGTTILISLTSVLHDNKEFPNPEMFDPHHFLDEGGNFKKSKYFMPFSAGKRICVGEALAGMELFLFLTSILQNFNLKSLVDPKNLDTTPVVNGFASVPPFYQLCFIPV
Sequence of Cytochrome P450 2D6 (Homo sapiens) (P10635 whole entry, looked up): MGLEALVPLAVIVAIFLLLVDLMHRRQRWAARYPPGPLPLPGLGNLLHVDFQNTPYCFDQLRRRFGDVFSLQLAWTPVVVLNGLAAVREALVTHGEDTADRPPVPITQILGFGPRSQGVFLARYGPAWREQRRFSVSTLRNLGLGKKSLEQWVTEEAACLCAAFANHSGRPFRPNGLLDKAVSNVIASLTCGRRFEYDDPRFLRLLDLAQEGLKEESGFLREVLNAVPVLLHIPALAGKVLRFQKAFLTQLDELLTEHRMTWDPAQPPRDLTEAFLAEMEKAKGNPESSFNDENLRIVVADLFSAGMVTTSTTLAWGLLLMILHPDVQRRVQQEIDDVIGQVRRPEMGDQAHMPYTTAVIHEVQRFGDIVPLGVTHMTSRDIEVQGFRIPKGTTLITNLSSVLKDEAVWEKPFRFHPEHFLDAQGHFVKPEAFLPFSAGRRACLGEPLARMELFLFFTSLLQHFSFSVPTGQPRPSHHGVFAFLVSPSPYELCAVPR

On to `[Cl][Sn]([c]1ccccc1)([c]1ccccc1)[c]1ccccc1`, for which the activity change, negative = inhibition in [1] was 0% [at 23.6 µM]; in assay [2], 12.9% [at 23.8 µM]; in assay [5], -2.03% [at 23.6 µM]. The Potency in assay [3] was 6.74 µM (active); in assay [4], 3.79 µM (active); in assay [6], 2.08 µM (active); in assay [7], 7.56 µM (active).
In the case of `CC(=O)Nc1ccc2c(c1)Cc1ccccc1-2`, the Potency entry in [1], in assay [2] and in assay [6] was “inactive” in each case. Moreover, the Potency is 18.1 µM (active) in assay [3], 3.22 µM (active) in [5] and 64.3 µM (active) in assay [7].
For `O=[N+]([O-])c1ccc2ccc3cccc4ccc1c2c34`, the Potency result in assay [1], in [2], in assay [3], in assay [4], in assay [6] and in [7] was “inactive” each time. Further, the Potency in [8] was 31.7 µM (active); in [5] it was 0.224 µM (active).
As to `SCc1ccco1`, the Potency entry in [1], in [2] and in assay [6] was “inactive” in each case. The Potency in assay [3] is 39.9 µM (active); in assay [4] it was 35.6 µM (active); in [5], 35.6 µM (active).
`Clc1ccc(Oc2ccccc2)cc1`: the Potency result in assay [1], in assay [2], in [4] and in [7] was “inactive” each time.
As to `[Cl][Sb]([Cl])[Cl]`, the Potency result in assay [1], in assay [2], in assay [8], in assay [3], in assay [4] and in assay [5] was “inactive” throughout. Further, the Potency result in assay [6] and in [7] was “inactive” throughout.
Turning to `C[C@@H]1CC[C@@]2(OC1)O[C@H]1[C@@H](O)[C@H]3[C@@H]4CC[C@H]5C[C@@H](O[C@@H]6O[C@H](CO)[C@H](O[C@@H]7O[C@H](CO)[C@@H](O)[C@H](O[C@@H]8OC[C@@H](O)[C@H](O)[C@H]8O)[C@H]7O[C@@H]7O[C@H](CO)[C@@H](O)[C@H](O[C@@H]8O[C@H](CO)[C@@H](O)[C@H](O)[C@H]8O)[C@H]7O)[C@H](O)[C@H]6O)[C@H](O)C[C@]5(C)[C@H]4CC[C@]3(C)[C@H]1[C@@H]2C`, the Potency result in assay [1], in assay [9], in assay [8], in assay [3], in assay [4] and in [5] was “inactive” each time. Also, the Potency in [6] is 11.6 µM (active).
As for `BrC(Br)Br`, the Potency result in assay [1], in assay [2], in assay [3], in [4] and in assay [6] was “inactive” each time. Also, the Potency was 25.2 µM (active) in assay [8] and 44.8 µM (active) in assay [5].
`CC(Cc1ccc(C(C)(C)C)cc1)CN1C[C@@H](C)O[C@@H](C)C1` (stereo partly specified): the Potency entry in assay [1] and in [9] was “inactive” throughout. The Potency is 8.94 µM (active) in assay [8]; 31.7 µM (active) in assay [3]; 35.6 µM (active) in assay [4]; 39.9 µM (active) in assay [5]; 12.3 µM (active) in [6]; 22.4 µM (active) in assay [7].
As for `C[C@]12CC[C@H]3[C@@H](CCC4=CC(=O)CC[C@@]43C)[C@@H]1CC[C@@H]2O`, the Potency entry in assay [1], in [2], in [8] and in assay [7] was “inactive” in each case.
As for `ClC(Cl)=C(Cl)Cl`, the Potency result in assay [1], in assay [2], in assay [8], in assay [3], in assay [4] and in assay [6] was “inactive” throughout.
As to `Clc1ccc(C(c2ccc(Cl)cc2)C(Cl)(Cl)Cl)cc1`, the Potency result in assay [1], in assay [2], in [8] and in [7] was “inactive” each time. The Potency in assay [3] is 20.2 nM (active) and 17.8 nM (active) and 69.2 nM (active); in assay [4] it was 2.26 µM (active) and 10 µM (active) and 3.89 µM (active); in assay [5], 12.6 µM (active) and 13.8 µM (active); in assay [6] it was 13.8 µM (active).
For the compound `CCN(CC)C(=S)[S-].CCN(CC)C(=S)[S-].[Zn+2]`, the Potency entry in [1], in assay [2] and in assay [5] was “inactive” each time. Besides, the Potency was 49.8 µM (active) in [3] and 8.63 µM (active) in [6].
Consider `CCCCCCCCCC[N+](C)(C)CCCCCCCCCC`, for which the Potency in assay [1] is 31.7 µM (active); in assay [8] it was 1 µM (active); in assay [3] it was 35.6 µM (active); in assay [5], 39.9 µM (active). In [9], the Potency result was “inactive”.
`Fc1ccc(Oc2ccnc3cc(Cl)cc(Cl)c23)cc1`: the Potency result in assay [1] and in assay [9] was “inactive” each time. The Potency in assay [8] was 35.6 µM (active); in assay [3], 20 µM (active); in assay [4], 31.7 µM (active); in assay [5], 0.71 µM (active); in [6], 24.5 µM (active); in assay [7], 63.3 µM (active).
Consider `O=C(NC(=O)c1c(F)cccc1F)Nc1cc(Cl)c(OC(F)(F)C(F)F)c(Cl)c1`, for which the Potency result in [1], in assay [2], in [8], in assay [6] and in [7] was “inactive” each time. The figures for the Potency in [3] and in assay [4] were 79.6 µM (active) and 39.9 µM (active), respectively.
Turning to `COP(=O)(OC)SCn1c(=O)oc2cc(Cl)cnc21`, the Potency in [1] is 7.1 µM (active); in [2], 0.252 µM (active); in assay [3], 25.2 µM (active); in assay [4], 31.7 µM (active); in [5] it was 39.9 µM (active). In [6], the Potency entry was “inactive”.
As for `CCOP(=O)(NC(C)C)Oc1ccc(SC)c(C)c1` (stereo unspecified), the Potency was 84.4 µM (active) in assay [1]; 71 µM (active) in assay [9]; 5.02 µM (active) in assay [8]; 1.59 µM (active) in assay [3]; 11.9 µM (active) in assay [4]; 2.75 µM (active) in assay [5]. Besides, the Potency entry in [6] was “inactive”.
For the compound `CCOC(=O)c1ccccc1S(=O)(=O)NC(=O)Nc1nc(Cl)cc(OC)n1`, the Potency entry in assay [1], in assay [2], in assay [8], in assay [5] and in assay [6] was “inactive” each time.
`CC(C)C(=O)Cl`: the Potency result in assay [1], in assay [9], in assay [8], in assay [3], in [4] and in assay [5] was “inactive” throughout. Further, the Potency entry in assay [6] and in assay [7] was “inactive” in each case.
Take `S=C=Nc1cccc2ccccc12`: the Potency entry in assay [1], in [2] and in assay [6] was “inactive” throughout. Also, the Potency in assay [8] is 14 µM (active); in assay [4] it was 4.98 µM (active); in [5] it was 8.85 µM (active).

The record behind these values is PubChem BioAssay (Tox21).
